Experimental findings from PMC8384837, “Expanding the binding specificity for RNA recognition by a PUF domain” are described below.

What all share (test): yeast three-hybrid, YBZ-1, SC-Leu-His + 0.5 mM 3-AT, 4 days
Common to all, as to conditions: tags: N-Gal4 AD-HA kept; label: inside an RPR1-promoter hybrid RNA with tandem MS2 sites; ssRNA

Assay [1] addresses PUM1 PUF domain R7-RKR (Homo sapiens, UniProt Q14671 828-1176, S1079R;N1080K;E1083R). The essentials: (§1)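 The interaction score is the logarithmic change in variant frequency from input to selection. It uses log2, with a pseudocount of 1 for absent variants, and frequencies came from PCR-amplified, Illumina-sequenced repeat regions. The libraries were Pumilio-1 PUF domains randomized at the three base-contacting residues per repeat, co-expressed with matching RNA elements in strain YBZ-1 (LexA–MS2 coat fusion, HIS3 reporter). Plating lasted four days on SC-Leu (input) or SC-Leu-His + 0.5 mM 3-AT (selection).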

For assay [2], the target named is PUM1 PUF domain R5-TRA (Homo sapiens, UniProt Q14671 828-1176, C1007T;Q1011A). The essentials:
as §1

For assay [3], the target named is PUM1 PUF domain R1-VFR (Homo sapiens, UniProt Q14671 828-1176, S863V;R864F;Q867R). The essentials: as §1
The target of assay [4] is PUM1 PUF domain R1-RFI (Homo sapiens, UniProt Q14671 828-1176, S863R;R864F;Q867I). The gist of the method: as §1
Assay [5] concerns the target PUM1 PUF domain R1-KIE (Homo sapiens, UniProt Q14671 828-1176, S863K;R864I;Q867E). The essentials: as §1
The target in assay [6] is PUM1 PUF domain R3-RMK (Homo sapiens, UniProt Q14671 828-1176, C935R;R936M;Q939K). The essentials:
as §1

The target in assay [7] is PUM1 PUF domain R8-KNR (Homo sapiens, UniProt Q14671 828-1176, N1122K;Y1123N;Q1126R). The essentials: as §1
For assay [8], the target named is PUM1 PUF domain R1-GAS (Homo sapiens, UniProt Q14671 828-1176, S863G;R864A;Q867S). The essentials: as §1
For assay [9], the target named is PUM1 PUF domain R3-VRW (Homo sapiens, UniProt Q14671 828-1176, C935V;Q939W). The essentials:
as §1

In assay [10] the target is T1, PUM1 PUF domain R6-FYI (Homo sapiens, UniProt Q14671 828-1176, N1043F;Q1047I).
T1 sequence: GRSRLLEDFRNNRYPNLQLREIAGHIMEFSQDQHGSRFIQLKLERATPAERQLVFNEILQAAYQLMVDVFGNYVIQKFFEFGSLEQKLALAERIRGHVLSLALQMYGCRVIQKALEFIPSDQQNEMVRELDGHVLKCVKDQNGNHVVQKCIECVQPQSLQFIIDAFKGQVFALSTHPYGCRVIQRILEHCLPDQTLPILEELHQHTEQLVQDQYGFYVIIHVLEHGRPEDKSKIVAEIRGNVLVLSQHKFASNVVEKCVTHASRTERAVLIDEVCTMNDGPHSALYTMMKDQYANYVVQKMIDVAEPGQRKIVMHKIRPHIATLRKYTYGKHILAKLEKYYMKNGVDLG
The gist of the method: as §1

PUM1 PUF domain R5-TRA, sequence (Q14671 828-1176 C1007T/Q1011A): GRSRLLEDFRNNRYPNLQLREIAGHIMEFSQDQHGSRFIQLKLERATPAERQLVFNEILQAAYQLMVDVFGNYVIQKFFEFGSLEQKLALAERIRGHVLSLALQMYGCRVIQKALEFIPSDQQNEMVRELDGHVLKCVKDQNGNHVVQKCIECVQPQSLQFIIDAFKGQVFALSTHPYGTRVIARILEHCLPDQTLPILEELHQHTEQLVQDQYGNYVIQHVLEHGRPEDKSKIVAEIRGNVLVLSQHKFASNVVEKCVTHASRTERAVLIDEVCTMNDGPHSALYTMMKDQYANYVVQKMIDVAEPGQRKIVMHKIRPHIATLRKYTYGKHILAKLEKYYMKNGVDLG

For “GGCUAGAACUAGUGGAUCCCCCGGCGCCCGGCGGCUCGAGCCCGGGUAAGUUUAAAUAGUCUGCAUGCCGCCGGGCGCCAUGCCUGCAGGUCGACUCUAGAAAACAUG”, the binding signal in assay [1] was 2.99 log2 enrichment (interaction score).

As to “GGCUAGAACUAGUGGAUCCCCCGGCGCCCGGCGGCUCGAGCCCGGGUAAGUGUUAAUAGUCUGCAUGCCGCCGGGCGCCAUGCCUGCAGGUCGACUCUAGAAAACAUG”, the binding signal in assay [2] is 2.4 log2 enrichment (interaction score).

On to “GGCUAGAACUAGUGGAUCCCCCGGCGCCCGGCGGCUCGAGCCCGGGUAAGUGUAAAUUGUCUGCAUGCCGCCGGGCGCCAUGCCUGCAGGUCGACUCUAGAAAACAUG”, for which the binding signal in [3] was 1.47 log2 enrichment (interaction score); in assay [4], 2.47 log2 enrichment (interaction score); in assay [5], 3.28 log2 enrichment (interaction score).

For “GGCUAGAACUAGUGGAUCCCCCGGCGCCCGGCGGCUCGAGCCCGGGUAAGUGUAAUUAGUCUGCAUGCCGCCGGGCGCCAUGCCUGCAGGUCGACUCUAGAAAACAUG”, in [6], the binding signal is 4.31 log2 enrichment (interaction score).

On to “GGCUAGAACUAGUGGAUCCCCCGGCGCCCGGCGGCUCGAGCCCGGGUAAGCGUAAAUAGUCUGCAUGCCGCCGGGCGCCAUGCCUGCAGGUCGACUCUAGAAAACAUG”, for which, in [7], the binding signal was 2.46 log2 enrichment (interaction score).

Regarding “GGCUAGAACUAGUGGAUCCCCCGGCGCCCGGCGGCUCGAGCCCGGGUAAGUGUGAAUAGUCUGCAUGCCGCCGGGCGCCAUGCCUGCAGGUCGACUCUAGAAAACAUG”, the binding signal in assay [2] was 1.91 log2 enrichment (interaction score).

Take “GGCUAGAACUAGUGGAUCCCCCGGCGCCCGGCGGCUCGAGCCCGGGUAAGUGUAAAUCGUCUGCAUGCCGCCGGGCGCCAUGCCUGCAGGUCGACUCUAGAAAACAUG”: the binding signal in assay [3] is 3.96 log2 enrichment (interaction score); in [8], 2.52 log2 enrichment (interaction score).

In the case of “GGCUAGAACUAGUGGAUCCCCCGGCGCCCGGCGGCUCGAGCCCGGGUAAGUGUAAAUAGUCUGCAUGCCGCCGGGCGCCAUGCCUGCAGGUCGACUCUAGAAAACAUG”, the binding signal was 3.7 log2 enrichment (interaction score) in assay [9], 2.82 log2 enrichment (interaction score) in assay [2], 1.82 log2 enrichment (interaction score) in assay [7] and 2.78 log2 enrichment (interaction score) in assay [10].
